# Reference: PubChem BioAssay (NCI)
# This is part of a sample that, as a whole, favours compounds with a hit. Of some 79,000 tested, about 15% had one in any assay. Values without a mark were called inactive. Active and inactive are the calls of the source. Rule as the data show it: active = growth inhibition above about 70%; inactive = the rest.
# How the values were obtained:
# [1] = NCI Yeast Anticancer Drug Screen. Data for the sgs1 mgt1 strain (AID 161);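 also: 0% = growth of cultures given vehicle only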; details: S. cerevisiae sgs1 mgt1 strain, hits give high values
# How it was run: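 Inhibition of yeast growth, normalised to vehicle-treated controls, is reported for a strain bearing genetic alterations in DNA damage repair.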
# [2] = NCI Yeast Anticancer Drug Screen. Data for the CLN2oe strain (AID 163);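 also: 0% = growth of vehicle-only control cultures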; details: S. cerevisiae CLN2oe strain, hits give high values
# How it was run: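 Growth of a genetically modified yeast strain is measured after compound exposure and compared with cultures given vehicle alone.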
# [3] = NCI Yeast Anticancer Drug Screen. Data for the cln2 rad14 strain (AID 165);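 also: 0% = growth equal to vehicle treated cultures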; details: S. cerevisiae cln2 rad14 strain, hits give high values
# How it was run: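 Compounds are applied to the cln2 rad14 yeast strain, and growth is then compared with that of vehicle-treated cultures to give inhibition.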
# [4] = NCI Yeast Anticancer Drug Screen. Data for the bub3 strain (AID 167); details: S. cerevisiae bub3 mutant strain, hits give high values
# How it was run: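 Inhibition values come from growth of compound-treated mutant yeast normalised to vehicle-treated controls.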
# [5] = NCI Yeast Anticancer Drug Screen. Data for the wt2 strain (AID 169);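 also: 0% = growth of vehicle-treated yeast cultures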; details: S. cerevisiae wt2 strain growth inhibition, hits give high values
# How it was run: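 This strain belongs to a panel of yeast strains with defined genetic alterations in DNA damage repair or cell cycle control. Compounds are applied, and growth inhibition is measured against vehicle-treated cultures.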
# [6] = NCI Yeast Anticancer Drug Screen. Data for the mlh1 strain (AID 171);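 also: 0% = growth of vehicle-treated control cultures of the same strain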; details: S. cerevisiae mlh1 strain growth inhibition, hits give high values
# How it was run: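 Growth of the mutant yeast strain after compound exposure, expressed as inhibition relative to vehicle-only controls.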
# [7] = NCI Yeast Anticancer Drug Screen. Data for the sgs1 strain (AID 173);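 also: 0% = growth of vehicle-only control cultures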; details: S. cerevisiae sgs1 mutant, hits give high values
# How it was run: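 Growth of a yeast strain bearing a defined genetic alteration is measured after compound treatment. Inhibition is expressed relative to vehicle-only controls.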
# [8] = NCI Yeast Anticancer Drug Screen. Data for the mlh1 rad18 strain (AID 175); details: S. cerevisiae mlh1 rad18 strain growth inhibition, hits give high values
# How it was run: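 Read-out is yeast growth inhibition, calculated against vehicle-only controls. The compound was applied to a strain engineered with DNA damage repair alterations.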
# [9] = NCI Yeast Anticancer Drug Screen. Data for the rad18 strain (AID 177); details: S. cerevisiae rad18 mutant growth inhibition, hits give high values
# How it was run: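 Growth of the mutant yeast strain after compound exposure, normalised to vehicle-only cultures.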
# [10] = at 5.0 µM (retest, dose inferred, filed as 0.5)
# [11] = at 50.0 µM (retest, dose inferred, filed as 5.0)
structure (smiles),measurement,setting,value
COC(=O)C1C2c3ccccc3C(c3ccccc32)C1C(=O)OC (configuration not stated),growth inhibition,[1]; [10],5%
same,growth inhibition,[1]; [11],70% (active)
same,growth inhibition,[1]; at 50.0 µM,72.5% (active)
same,growth inhibition,[2]; at 1.2 µM,2%
same,growth inhibition,[2]; at 3.7 µM,-1%
same,growth inhibition,[2]; at 11.0 µM,0%
same,growth inhibition,[2]; at 33.0 µM,7%
same,growth inhibition,[2]; at 100.0 µM,17%
same,growth inhibition,[3]; [10],-3%
same,growth inhibition,[3]; [11],28%
same,growth inhibition,[3]; at 50.0 µM,8.85%
same,growth inhibition,[4]; at 1.2 µM,-1%
same,growth inhibition,[4]; at 3.7 µM,-2%
same,growth inhibition,[4]; [10],19%
same,growth inhibition,[4]; at 11.0 µM,-4%
same,growth inhibition,[4]; at 33.0 µM,1%
same,growth inhibition,[4]; [11],27%
same,growth inhibition,[4]; at 50.0 µM,14.4%
same,growth inhibition,[4]; at 100.0 µM,2%
same,growth inhibition,[5]; at 1.2 µM,-2%
same,growth inhibition,[5]; at 3.7 µM,-6%
same,growth inhibition,[5]; at 11.0 µM,-1%
same,growth inhibition,[5]; at 33.0 µM,5%
same,growth inhibition,[5]; at 100.0 µM,-1%
same,growth inhibition,[6]; at 1.2 µM,-2%
same,growth inhibition,[6]; at 3.7 µM,-2%
same,growth inhibition,[6]; at 11.0 µM,-3%
same,growth inhibition,[6]; at 33.0 µM,1%
same,growth inhibition,[6]; at 100.0 µM,11%
same,growth inhibition,[7]; at 1.2 µM,-6%
same,growth inhibition,[7]; at 3.7 µM,-17%
same,growth inhibition,[7]; at 11.0 µM,-11%
same,growth inhibition,[7]; at 33.0 µM,-4%
same,growth inhibition,[7]; at 100.0 µM,2%
same,growth inhibition,[8]; [10],17%
same,growth inhibition,[8]; [11],69%
same,growth inhibition,[8]; at 50.0 µM,17.1%
same,growth inhibition,[9]; at 1.2 µM,0%
same,growth inhibition,[9]; at 3.7 µM,2%
same,growth inhibition,[9]; at 11.0 µM,4%
same,growth inhibition,[9]; at 33.0 µM,7%
same,growth inhibition,[9]; at 100.0 µM,8%
